# Several values for one entry are separate records, joined by “and”; a condition that tells them apart may be missing. Equal entries are not always repeated. Results filed as inconclusive are left out. Where a call stands in place of a potency, no number is given. Where a structure was tested more than once in an assay, its records may differ in their call. Activity calls are given as the source filed them. Unless noted, calls follow the shape of the dose curve; as a rule, active = well fitted curve in the direction sought with a large enough effect in the repeat runs; inconclusive = weak or mixed curves; inactive = no such curve, though single readings can be large; an effect the other way counts as inactive or inconclusive.
# Key:
# [1] = qHTS assay to identify small molecule antagonists of the estrogen receptor alpha (ER-alpha) signaling pathway using the BG1 cell line in the presence of 0.1 nM 17-beta-estradiol - cell viability counter screen (AID 1259241); also: nearly all actives have a fitted effect of over 40% in size
# Outline: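 VM7Luc4E2 cells (endogenous ER-alpha, 4×ERE-luciferase), hormone-starved 5 days in charcoal-stripped FBS, were treated with compounds plus 0.1 nM 17beta-estradiol for 22 hr at 37C; viability read in same wells as CellTiter-Fluor live-cell protease fluorescence.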
# [2] = target: Estrogen receptor (Homo sapiens) (UniProt P03372); assay: qHTS assay to identify small molecule antagonists of the estrogen receptor alpha (ER-alpha) signaling pathway using the BG1 cell line in the presence of 0.1 nM 17-beta-estradiol (AID 1259244); also: nearly all actives have a fitted effect of over 50% in size; also: potency is read from the fitted curve at half-maximal effect
# Sequence of Estrogen receptor (Homo sapiens) (P03372 whole entry, looked up): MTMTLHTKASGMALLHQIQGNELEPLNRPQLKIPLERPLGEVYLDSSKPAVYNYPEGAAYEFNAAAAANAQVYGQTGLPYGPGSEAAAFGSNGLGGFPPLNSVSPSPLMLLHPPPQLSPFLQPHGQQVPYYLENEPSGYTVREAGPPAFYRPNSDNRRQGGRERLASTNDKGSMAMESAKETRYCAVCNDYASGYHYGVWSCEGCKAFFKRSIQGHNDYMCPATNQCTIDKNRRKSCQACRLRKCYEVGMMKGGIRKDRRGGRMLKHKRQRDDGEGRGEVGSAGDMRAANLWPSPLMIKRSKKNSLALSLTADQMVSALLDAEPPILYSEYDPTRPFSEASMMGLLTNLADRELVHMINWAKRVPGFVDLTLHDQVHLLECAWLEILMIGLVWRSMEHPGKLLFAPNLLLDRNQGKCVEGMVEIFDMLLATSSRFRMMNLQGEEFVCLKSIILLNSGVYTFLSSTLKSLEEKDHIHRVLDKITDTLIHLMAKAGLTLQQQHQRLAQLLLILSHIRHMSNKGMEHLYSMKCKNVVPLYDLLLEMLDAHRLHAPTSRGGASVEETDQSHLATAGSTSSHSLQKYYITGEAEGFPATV
# Outline: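 Cells: VM7Luc4E2, endogenous ER-alpha, 4x ERE-luc stable. Pre-culture 5 d, phenol red-free, charcoal-stripped FBS. Plated 24 h, compound + E2 0.1 nM final, 22 h 37C/5% CO2. Readout ONE-Glo luminescence.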
# [3] = qHTS assay to identify small molecule HDAC inhibitors (AID 1259364); also: top concentration of the series differs between compounds; nearly all actives have a fitted effect of over 45% in size
# Outline: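 Luminescence from a cell-permeant luminogenic class I/II HDAC substrate reports endogenous deacetylase activity in intact HCT-116 cells treated with compounds for 2 h.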
# [4] = qHTS assay to identify small molecule HDAC inhibitors - cell viability counter screen (AID 1259365); also: nearly all actives have a fitted effect of over 50% in size; also: potency is read from the fitted curve at half-maximal effect
# Outline: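 Wild-type HCT-116 cells were seeded at 1,500 per well, incubated overnight at 37 C, then exposed to compounds in DMSO for 2hr. Viability was read by CellTiter-Glo luminescence after 30min at room temperature.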
# [5] = qHTS assay to identify small molecule antagonists of the sonic hedgehog signaling (Shh) pathway - cell viability counter screen (AID 1259367); also: nearly all actives have a fitted effect of over 55% in size; also: potency is read from the fitted curve at half-maximal effect
# Outline: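 Seed 3T3 Gli1-Luc cells at 2,000 per well; incubate 4 hr; add compound in DMSO, then conditioned medium; incubate at 37C with 5% CO2; add CellTiter-Fluor after 23 hr; read fluorescence 1 hr later.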
# [6] = qHTS assay to identify small molecule agonists of the sonic hedgehog signaling (Shh) pathway (AID 1259368; calls by dose curve; also: series mostly up to about 92 µM; nearly all actives have a fitted effect of over 15% in size)
# Outline: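 3T3Gli1-Luc (NIH/3T3 clone, stable Gli1-Luc); 4 hr pre-incubation, then cpd in DMSO 24 hr, 37 C/5% CO2; luciferase reagent 30 min RT; luminescence.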
# [7] = target: Estrogen receptor beta (Homo sapiens) (UniProt Q92731); assay: qHTS assay to identify small molecule agonists of the estrogen receptor beta (ER-beta) signaling pathway (AID 1259377; active = well fitted activation curve with a large enough effect in the signal ratio in the repeat runs, not every such curve was filed as active; the % refers to the signal ratio)
# Sequence of Estrogen receptor beta (Homo sapiens) (Q92731 whole entry, looked up): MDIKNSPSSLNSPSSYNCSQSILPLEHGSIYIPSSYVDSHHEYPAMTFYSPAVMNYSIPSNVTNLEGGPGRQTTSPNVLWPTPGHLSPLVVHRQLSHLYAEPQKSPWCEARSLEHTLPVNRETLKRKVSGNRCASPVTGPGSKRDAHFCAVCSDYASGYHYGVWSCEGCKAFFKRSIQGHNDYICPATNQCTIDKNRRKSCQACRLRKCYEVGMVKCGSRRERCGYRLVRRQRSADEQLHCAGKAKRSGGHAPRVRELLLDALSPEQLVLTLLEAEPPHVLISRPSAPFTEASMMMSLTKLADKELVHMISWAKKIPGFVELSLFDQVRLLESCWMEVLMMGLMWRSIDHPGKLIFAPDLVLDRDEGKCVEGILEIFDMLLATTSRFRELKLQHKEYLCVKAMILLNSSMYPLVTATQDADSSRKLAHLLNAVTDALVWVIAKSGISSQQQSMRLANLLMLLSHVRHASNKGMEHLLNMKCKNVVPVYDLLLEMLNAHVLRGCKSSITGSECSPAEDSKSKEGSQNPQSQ
# Outline: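 ER-beta-UAS-bla HEK293T (GripTite) cells carrying a UAS-driven beta-lactamase reporter, in medium with 2% charcoal-stripped FBS, were exposed to compounds for 16 hr at 37C; LiveBLAzer B/G FRET substrate was then added and fluorescence read after 2 hours at room temperature.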
# [8] = qHTS assay to identify small molecule agonists of the androgen receptor (AR) signaling pathway in the presence of an antagonist - cell viability counter screen (AID 1259379);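 also: MDA-kb2 human breast cancer cells carrying an MMTV luciferase reporter; series mostly up to about 92 µM; nearly all actives have a fitted effect of over 25% in size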
# Outline: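 Cells: MDA-kb2 (MMTV-luc, AR and GR elements), 3,000/well, 5 hr settle. Added: nilutamide 3.0uM final, then compounds (15 conc.). Incubation: 16 hr, 37C, no CO2. Read-out: CellTiter-Fluor, 1 hr, fluorescence.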
# [9] = target: Estrogen receptor (Homo sapiens) (UniProt P03372); assay: qHTS assay to identify small molecule agonists of the estrogen receptor alpha (ER-alpha) signaling pathway in the presence of an antagonist (AID 1259383; calls by dose curve; also: top concentration of the series differs between compounds; nearly all actives have a fitted effect of over 15% in size)
# Outline: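 VM7Luc4E2, endog. ER-alpha + 4×ERE-luc; charcoal-stripped FBS, phenol red-free, 5 d; 24hr plating; +10.0nM ICI-182,780 (final); cpds 15 conc, 22hr, 37C/5% CO2; ONE-Glo luminescence.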
# [10] = qHTS assay to identify small molecule agonists or antagonists of the thyroid stimulating hormone receptor (TSHR) signaling pathway - wild type cell line counter screen (AID 1259384; calls by dose curve)
# Outline: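 Wild-type Hek293 cells, 800/well, 18 h at 37C, then compound with Ro20-1724 for 30 min RT. cAMP by HTRF (cAMP-d2/anti-cAMP cryptate), 1 h RT, fluorescence read. 15 concentrations, triplicates.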
# [11] = qHTS assay to identify small molecule agonists of the sonic hedgehog signaling (Shh) pathway - cell viability counter screen (AID 1259366); also: nearly all actives have a fitted effect of over 50% in size; also: potency is read from the fitted curve at half-maximal effect
# Outline: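 NIH/3T3-derived 3T3 Gli1-Luc cells (stable Gli1-responsive firefly luciferase reporter) were seeded, rested 4 hr at 37 C/5% CO2, then exposed to compounds in DMSO for 24 hr; viability was read by CellTiter-Fluor fluorescence in the same wells.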
# [12] = qHTS assay to identify small molecule antagonists of the sonic hedgehog signaling (Shh) pathway (AID 1259369; calls by dose curve; also: nearly all actives have a fitted effect of over 45% in size; also: potency is read from the fitted curve at half-maximal effect)
# Outline: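 3T3Gli1-Luc, conditioned-medium-stimulated, 24hr cpd, 37C/5% CO2; Gli1-driven firefly Luc luminescence after 30min RT with luciferase reagent. Cells plated 4hr before cpd.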
# [13] = target: Estrogen receptor beta (Homo sapiens) (UniProt Q92731); assay: qHTS assay to identify small molecule antagonists of the estrogen receptor beta (ER-beta) signaling pathway (AID 1259378; active = well fitted inhibition curve with a large enough effect in the signal ratio in the repeat runs, not every such curve was filed as active; the % refers to the signal ratio)
# Outline: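 ER-beta-UAS-bla HEK293T cells in 2% charcoal-stripped FBS medium treated with compound plus 1nM final 17-beta-estradiol for 16 hr at 37C. Beta-lactamase reporter read by FRET substrate fluorescence after 2 hours at room temperature.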
# [14] = qHTS assay to identify small molecule agonists of the estrogen receptor beta (ER-beta) signaling pathway - cell viability counter screen (AID 1259380); also: nearly all actives have a fitted effect of over 30% in size; also: potency is read from the fitted curve at half-maximal effect
# Outline: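 HEK293T ER-beta-UAS-bla; 2% CS-FBS; 6 hr pre-plate, 16 hr cpd at 37C/5% CO2; LiveBLAzer read first, then CellTiter-Glo 30 min RT, luminescence.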
# [15] = qHTS assay to identify small molecule antagonists of the estrogen receptor beta (ER-beta) signaling pathway - cell viability counter screen (AID 1259382); also: nearly all actives have a fitted effect of over 55% in size; also: potency is read from the fitted curve at half-maximal effect
# Outline: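 Cells: ER-beta-UAS-bla HEK293T, 2,000/well, 2% CS-FBS, 6 hr settle. Cpd + E2 (1nM final), 16 hr, 37C/5% CO2. Bla FRET substrate 2 hr RT, then CellTiter-Glo 30 min RT, luminescence.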
# [16] = target: Thyrotropin receptor (Homo sapiens) (UniProt P16473); assay: qHTS assay to identify small molecule antagonists of the thyroid stimulating hormone receptor (TSHR) signaling pathway (AID 1259385; calls by dose curve; also: nearly all actives have a fitted effect of over 20% in size; also: potency is read from the fitted curve at half-maximal effect)
# Sequence of Thyrotropin receptor (Homo sapiens) (P16473 whole entry, looked up): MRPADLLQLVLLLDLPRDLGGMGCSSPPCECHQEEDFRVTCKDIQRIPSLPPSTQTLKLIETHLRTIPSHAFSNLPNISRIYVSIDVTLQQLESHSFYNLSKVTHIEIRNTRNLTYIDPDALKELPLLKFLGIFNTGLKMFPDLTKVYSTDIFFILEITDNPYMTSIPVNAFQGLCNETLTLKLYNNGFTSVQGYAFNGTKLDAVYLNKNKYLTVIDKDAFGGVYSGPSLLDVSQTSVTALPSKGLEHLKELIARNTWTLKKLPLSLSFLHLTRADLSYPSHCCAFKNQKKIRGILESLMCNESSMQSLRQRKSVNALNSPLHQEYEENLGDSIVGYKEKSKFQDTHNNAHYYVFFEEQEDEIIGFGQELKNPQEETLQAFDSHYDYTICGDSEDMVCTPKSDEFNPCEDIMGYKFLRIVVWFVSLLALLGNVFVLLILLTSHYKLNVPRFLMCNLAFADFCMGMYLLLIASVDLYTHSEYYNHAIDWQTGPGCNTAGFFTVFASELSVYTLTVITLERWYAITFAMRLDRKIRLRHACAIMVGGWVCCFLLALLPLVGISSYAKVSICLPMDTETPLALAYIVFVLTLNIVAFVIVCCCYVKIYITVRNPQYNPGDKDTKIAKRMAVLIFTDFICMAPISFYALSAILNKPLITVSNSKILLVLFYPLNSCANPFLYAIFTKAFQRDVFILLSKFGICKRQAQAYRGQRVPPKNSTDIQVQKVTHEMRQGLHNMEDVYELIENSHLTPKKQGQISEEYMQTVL
# Outline: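 TSHR-HEK293 cells (800/well) plated 18 h, then compounds with Ro20-1724 and TSH at 1.5 ng/mL final, 30 min at room temperature. cAMP quantified by HTRF (cAMP-d2/anti-cAMP-cryptate, 1 h); 15 concentrations in triplicate.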
# [17] = qHTS assay to identify small molecule phospholipidosis (PLD) inducers (AID 1259344; active = well fitted curve in the direction sought with a large enough effect; an effect the other way counts as inactive or inconclusive)
# Outline: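 Quantitative HTS in HepG2: compound plus LipidTOX Red dye for 24 h, paraformaldehyde fixation with Hoechst 33342, widefield high-content imaging; amiodarone as positive and DMSO as negative control.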
# [18] = target: Androgen receptor (Homo sapiens) (UniProt P10275); assay: qHTS assay to identify small molecule antagonists of the androgen receptor (AR) signaling pathway using the MDA cell line in the presence of 0.5 nM R1881 (AID 1259243); also: potency is read from the fitted curve at half-maximal effect; nearly all actives have a fitted effect of over 50% in size
# Sequence of Androgen receptor (Homo sapiens) (P10275 whole entry, looked up): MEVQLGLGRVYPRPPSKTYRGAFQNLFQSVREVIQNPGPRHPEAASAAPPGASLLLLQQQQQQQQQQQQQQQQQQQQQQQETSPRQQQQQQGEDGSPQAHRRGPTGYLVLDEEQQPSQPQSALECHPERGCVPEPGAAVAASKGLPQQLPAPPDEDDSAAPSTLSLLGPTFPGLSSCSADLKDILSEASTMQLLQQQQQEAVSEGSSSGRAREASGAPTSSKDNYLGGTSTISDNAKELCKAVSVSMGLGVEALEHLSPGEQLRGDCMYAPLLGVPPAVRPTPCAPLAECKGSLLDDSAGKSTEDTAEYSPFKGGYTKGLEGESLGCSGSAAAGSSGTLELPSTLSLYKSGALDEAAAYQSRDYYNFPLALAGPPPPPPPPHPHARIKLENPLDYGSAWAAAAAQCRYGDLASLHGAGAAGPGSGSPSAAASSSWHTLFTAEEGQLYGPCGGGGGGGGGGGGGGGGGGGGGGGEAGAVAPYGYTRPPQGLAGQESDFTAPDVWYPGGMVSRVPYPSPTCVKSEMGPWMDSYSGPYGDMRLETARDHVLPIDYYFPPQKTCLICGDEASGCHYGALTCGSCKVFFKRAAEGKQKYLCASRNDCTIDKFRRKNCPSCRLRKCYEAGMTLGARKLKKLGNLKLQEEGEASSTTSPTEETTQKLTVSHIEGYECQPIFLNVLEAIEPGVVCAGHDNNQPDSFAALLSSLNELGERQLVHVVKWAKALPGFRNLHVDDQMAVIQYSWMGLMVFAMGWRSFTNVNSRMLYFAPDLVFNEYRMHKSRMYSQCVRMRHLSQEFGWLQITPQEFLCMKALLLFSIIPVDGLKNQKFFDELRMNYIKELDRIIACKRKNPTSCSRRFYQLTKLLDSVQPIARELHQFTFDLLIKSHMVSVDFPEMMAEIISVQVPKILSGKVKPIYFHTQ
# Outline: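 Luciferase luminescence is the read-out: compounds are tested for suppressing 0.5 nM R1881-driven MMTV reporter activity in MDA-kb2 cells after 16 hr at 37C.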
# [19] = target: Androgen receptor (Homo sapiens) (UniProt P10275); assay: qHTS assay to identify small molecule agonists of the androgen receptor (AR) signaling pathway in the presence of an antagonist (AID 1259381; calls by dose curve; also: nearly all actives have a fitted effect of over 15% in size)
# Outline: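 MDA-kb2 cells, 3,000/well, rested 5hr at 37C/0% CO2 → nilutamide 3.0uM final or buffer → compounds, 15 conc. → 16hr at 37C → ONE-Glo, 30min RT → luminescence.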
# [20] = qHTS assay to identify small molecule antagonists of the androgen receptor (AR) signaling pathway using the MDA cell line in the presence of 0.5 nM R1881 - cell viability counter screen (AID 1259242); also: nearly all actives have a fitted effect of over 45% in size
# Outline: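 Counter screen for cytotoxicity run in the same wells as the AR antagonist reporter screen: MDA-kb2 cells were treated 16 hr with test compounds and 0.5 nM R1881, then live-cell protease activity was measured by fluorescence.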
Compound,Potency [1],Potency [2],Potency [3],Potency [4],Potency [5],Potency [6],Potency [7],Potency [8],Potency [9],outcome [10],Potency [11],Potency [12],Potency [13],Potency [14],Potency [15],Potency [16],outcome [17],Potency [18],Potency [19],Potency [20]
CN1C[C@H](CNC(=O)OCc2ccccc2)C[C@@H]2c3cccc4c3c(cn4C)C[C@H]21,inactive,inactive,inactive,inactive,inactive,inactive,inactive,inactive,inactive,inactive,,,,,,,,,,
C=C(C#N)CCC#N,inactive,inactive,inactive,inactive,inactive,inactive,inactive,inactive,inactive,inactive,inactive,inactive,inactive,inactive,inactive,inactive,,,,
COCCOCCO,inactive,inactive,inactive,inactive,61.1 µM (active),inactive,,inactive,inactive,inactive,,27.3 µM (active),,,inactive,inactive,inactive,,,
CCOP(=S)(OCC)Oc1nc(Cl)c(Cl)cc1Cl,inactive,inactive,inactive,48.7 µM (active) and inactive,,inactive,,,inactive,inactive,43.4 µM (active) and inactive,,inactive,38.6 µM (active),inactive,27.4 µM (active) and 54.5 µM (active),,27.4 µM (active),inactive,
O=C(OC1CCCCC1)c1ccccc1C(=O)OC1CCCCC1,inactive,inactive,inactive,inactive,inactive,inactive,,inactive,inactive,inactive,inactive,51.2 µM (active),,,,inactive,,,,
O=C=Nc1ccc(Cl)cc1,inactive,,,inactive,,,inactive,inactive,inactive,,inactive,,inactive,2.43 µM (active),,,,,,inactive
Cc1c(F)c(F)c(COC(=O)C2C(/C=C(\Cl)C(F)(F)F)C2(C)C)c(F)c1F (stereo not drawn),inactive,,inactive,inactive,,inactive,inactive,inactive,inactive,inactive,inactive,,inactive,,inactive,inactive,,,,inactive
Cc1ccc(-c2c(Cl)nc(C#N)n2S(=O)(=O)N(C)C)cc1,inactive,43.2 µM (active),,inactive,,,,,inactive,,,,,,27.3 µM (active),,,38.5 µM (active),inactive,
CCOP(=S)(Oc1ccc([N+](=O)[O-])cc1)c1ccccc1 (stereo not drawn),inactive,inactive,inactive,inactive,inactive,inactive,inactive,,inactive,,inactive,inactive,inactive,inactive,inactive,,,,,
COCC(C)N(C(=O)CCl)c1c(C)csc1C (stereo not drawn),inactive,,inactive,inactive,,inactive,,inactive,inactive,,inactive,30.6 µM (active),,inactive,inactive,,inactive,,,

# — PubChem BioAssay (Tox21)
